According to PubChem BioAssay (NCATS):
Inconclusive results are not listed. Calls of active or inactive are those of the source. Unless noted, the call rests on the fitted dose curve; in most records, active means well fitted curve in the direction sought with a large enough effect; inconclusive means small, poorly fitted or top-dose-only effect, or another doubt; inactive means no such curve, though single readings can be large; an effect the other way counts as inactive or inconclusive.

Experiments:
[1] = P-glycoprotein substrates identified in KB-8-5-11 adenocarcinoma cell line, qHTS therapeutic library screen (AID 1346987); further: nearly all actives have a fitted effect of over 65% in size; further: potency means the concentration at half of the fitted maximal effect
Method in brief: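 Steps: plate 500 KB-8-5-11 cells/well in DMEM + 10% FCS (colchicine removed); pin compounds in dose-response; incubate 72 h, 37 degree C, 5% CO2; add CellTiter-Glo, 5 min; read luminescence.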

[2] = target: Glutathione peroxidase 1 (Homo sapiens) (UniProt P07203); assay: Primary qHTS Assay for Inhibitors of Recombinant Selenoprotein Glutathione Peroxidase 1 (GPX1) (AID 1845191); further: nearly all actives have a fitted effect of over 65% in size; further: potency means the concentration at half of the fitted maximal effect; on activity, negative = inhibition: on the % scale 0 is the no-effect control and ±100 the full control effect
Method in brief: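 GR-coupled assay: compounds preincubated 30 min at room temperature with GPX1, then reaction started with CHP; final 10 nM GPX1, 1 mM GSH, 0.5 mM CHP, 0.5 mM NADPH, 100 nM GR, 0.01% BSA, pH 7.5 Tris buffer. NADPH fluorescence (340/450 nm) read at 0 and 15 min.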

[3] = Drug repurposing screens with cells derived from glioblastoma tumor samples (AID 1345199); conditions: GBM patient neurospheres viability, ATP luminescence, 48 h; further: nearly all actives have a fitted effect of over 40% in size; further: potency means the concentration at half of the fitted maximal effect; on activity, negative = cell killing: on the % scale 0 is the no-effect control and ±100 the full control effect
Method in brief: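 Four patient lines of CD133+ GBM neurospheres were screened at several concentrations; hits were retested in those lines plus three slower-growing GBM lines, using 48-hour treatment and ATP-based viability.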

[4] = P-glycoprotein substrates identified in KB-3-1 adenocarcinoma cell line, qHTS therapeutic library screen (AID 1346986); further: nearly all actives have a fitted effect of over 60% in size;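 further: potency means the concentration at half of the fitted maximal effect; potency is for cytotoxicity meaning loss of cell viability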; on activity change, negative = cytotoxicity: on the % scale 0 is the no-effect control and ±100 the full control effect
Method in brief: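 KB-3-1 parental and colchicine-selected P-gp-overexpressing KB-8-5-11 cells (colchicine omitted during assay), 500 cells/well, dosed in dose-response for 72 h at 37 °C; CellTiter-Glo luminescence. Cytotoxic: curve class -1.1 to -2.4, max response >50%, AC50 < 10 uM.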

[5] = Primary qHTS for inhibitors of nuclear receptor binding SET domain protein 2 (NSD2) in an isogenic RCH-ACV NSD2 p.E1099K mutant (9B) (AID 1645876); further: nearly all actives have a fitted effect of over 70% in size; further: potency means the concentration at half of the fitted maximal effect
[6] = Primary qHTS for inhibitors of nuclear receptor binding SET domain protein 2 (NSD2) in an RCH-ACV wild type WT cells (2C) (AID 1645877); further: nearly all actives have a fitted effect of over 70% in size; further: potency means the concentration at half of the fitted maximal effect
[7] = target: Phospholipid hydroperoxide glutathione peroxidase GPX4 (Homo sapiens) (UniProt P36969); assay: Primary qHTS Assay for Inhibitors of Recombinant Selenoprotein Glutathione Peroxidase 4 (GPX4) (AID 1845192); conditions: outcome: dose series up to 50 µM unless noted; further: nearly all actives have a fitted effect of over 65% in size
Method in brief: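 GR-coupled assay: recombinant GPX4 preincubated 30 min with compound at room temperature; final 200 nM GPX4, 1 mM GSH, 0.5 mM cumene hydroperoxide, 0.5 mM NADPH, 100 nM GR, 0.01% BSA, pH 7.5 Tris. NADPH fluorescence (340/450 nm) read at 0 and 15 min.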

[8] = qHTS drug screen for cell cycle checkpoint inhibitors in PARPi-resistant BRCA-mutant ovarian cancer cell lines. (AID 1963452; calls by dose curve); conditions: PEO1/OlaR viability, CellTiter-Glo luminescence, 96 h, stronger effect = lower value
Method in brief: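 PEO1, PEO4 and PEO1/OlaR ovarian cancer cells, 600 per well, exposed 96 h at 37C to a dilution series. Viability read by CellTiter-Glo luminescence, normalized to DMSO and empty wells; activity summarized as Z-AUC.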

[9] = target: Calcium and integrin-binding protein 1 (Homo sapiens) (UniProt Q99828); assay: Primary qHTS for Identification of Calcium Integrin Binding Protein 1 (CIB1) Competitor (AID 1508620);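 further: GST tagged CIB1 binding a fluorescein labelled alphaIIb integrin peptide tracer; top concentration of the series differs between compounds; on the % scale 0 is the no-effect control and ±100 the full control effect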
Method in brief: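 Fluorescence polarization competition: GST-tagged CIB1 (1 uM final) preincubated with compound 15 min at room temperature, then FITC-labelled alphaIIb peptide (100 nM final) added. After 15 min at room temperature, polarization read at Ex 480/Em 540.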

[10] = at 46.1 µM (top of the series), tumour line C
[11] = measured here: PEO1 parental Z-AUC
[12] = at 45.9 µM (top of the series), tumour line B
[13] = at 45.9 µM (top of the series), tumour line D

Chain of Calcium and integrin-binding protein 1 (Homo sapiens) (Q99828 whole entry, looked up): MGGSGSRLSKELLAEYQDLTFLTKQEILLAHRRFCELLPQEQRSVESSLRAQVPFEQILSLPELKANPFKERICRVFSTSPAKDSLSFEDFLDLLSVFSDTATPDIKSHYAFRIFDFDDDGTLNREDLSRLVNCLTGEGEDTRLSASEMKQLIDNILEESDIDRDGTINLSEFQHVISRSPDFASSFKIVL
Chain of Phospholipid hydroperoxide glutathione peroxidase GPX4 (Homo sapiens) (P36969 whole entry, looked up): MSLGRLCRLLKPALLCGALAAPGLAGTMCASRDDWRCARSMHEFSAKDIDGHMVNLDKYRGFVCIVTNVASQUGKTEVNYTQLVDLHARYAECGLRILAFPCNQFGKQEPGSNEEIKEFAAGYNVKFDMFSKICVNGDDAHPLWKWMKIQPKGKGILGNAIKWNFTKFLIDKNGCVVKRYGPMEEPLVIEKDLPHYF
Chain of Glutathione peroxidase 1 (Homo sapiens) (P07203 whole entry, looked up): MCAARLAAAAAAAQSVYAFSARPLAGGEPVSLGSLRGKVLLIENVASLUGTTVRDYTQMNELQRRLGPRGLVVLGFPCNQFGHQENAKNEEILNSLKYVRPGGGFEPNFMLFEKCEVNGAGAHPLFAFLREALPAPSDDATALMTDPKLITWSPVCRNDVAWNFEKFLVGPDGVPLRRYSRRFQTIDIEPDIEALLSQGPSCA

CN1CCN(CCC=C2c3ccccc3Sc3ccc(S(=O)(=O)N(C)C)cc32)CC1
active: Potency [1] 23.1 µM | Potency ([3]; tumour line A) 7.08 µM | Potency ([3]; tumour line B) 35.5 µM
inactive: Potency [2] | activity, negative = cell killing [3, 10] 4.82%

CS(=O)(=O)CCNCc1nc(-c2ccc3ncnc(Nc4ccc(OCc5cccc(F)c5)c(Cl)c4)c3c2)cs1
inactive: activity change, negative = cytotoxicity [4] 4.91% [at 9.29 µM] | outcome [1] inactive [at 9.29 µM] | outcome [2] inactive [at 9.52 µM]

O=c1[nH]ccc2c(S(=O)(=O)N3CCCNCC3)cccc12
inactive: Potency [4] | Potency [1] | Potency [5] | Potency [6] | Potency [2]

C[C@H]1COCCN1c1cc(C2(S(=O)(=O)C3CC3)CC2)nc(-c2ccc(NC(=S)NCCO)cc2)n1
-1.07: Z-AUC [8, 11]
inactive: Potency [2] | Potency [7] | Z-AUC [8] -1.32
active: Potency [4] 0.103 µM | Potency [1] 0.731 µM | Potency [5] 0.059 µM | Potency [6] 0.0934 µM
-1.96: Z-AUC ([8]; measured here: PEO4 Z-AUC)

CCc1c(C(=O)NNC(=O)[C@@H](O)c2cc(F)cc(F)c2)ccc(O)c1C
inactive: Potency [4] | Potency [1] | Potency [5] | Potency [6] | Potency [2] | Potency [7] | Z-AUC [8] 1.17
0.688: Z-AUC [8, 11]
1.04: Z-AUC ([8]; measured here: PEO4 Z-AUC)

C=C1/C(=C\C=C2/CCC[C@]3(C)[C@@H]([C@H](C)OCCC(C)(C)O)CC[C@@H]23)C[C@@H](O)C[C@@H]1O
inactive: activity, negative = cell killing [3, 12] -19.1% | activity, negative = cell killing [3, 13] -17.2% | activity, negative = cell killing [3, 10] -27.4%
active: Potency ([3]; tumour line A) 25.1 µM

C#Cc1cccc(Nc2ncnc3cc4c(cc23)OCCOCCOCCO4)c1
0.297: Z-AUC ([8]; measured here: PEO4 Z-AUC)
0.664: Z-AUC [8, 11]
inactive: Potency [4] | Potency [1] | Potency [6] | Potency [2] | Potency [7] | Z-AUC [8] 0.644

N[C@@H](C(=O)N[C@@H]1C(=O)N2C(C(=O)O)=C(CSc3cn[nH]n3)CS[C@H]12)c1ccc(O)cc1
inactive: Potency [7] | activity, negative = cell killing [3, 12] -1.12% | activity, negative = cell killing [3, 13] -13.1% | activity, negative = cell killing [3, 10] 10.5%
active: Potency [2] 18 µM

N#C/C(=C(\N)Sc1ccc(N)cc1)c1ccccc1C(F)(F)F
inactive: Potency [4] | Potency [1]

CC(C)C(N)C(=O)OCC(CO)OCn1cnc2c(=O)[nH]c(N)nc21 (stereo not drawn)
1.36: Z-AUC ([8]; measured here: PEO4 Z-AUC)
1.06: Z-AUC [8, 11]
inactive: Potency [4] | Potency [1] | Potency [5] | Potency [6] | Potency [2] | Potency [7] | Z-AUC [8] 0.614

CCOC(=O)c1cc2ccc(O)cc2oc1=O
inactive: Potency [4] | Potency [1] | Potency [5] | Potency [6]

COC[C@H](C)Oc1cc(O[C@@H](C)Cc2ccccc2)cc(C(=O)Nc2ccc(C(=O)O)cn2)c1
inactive: Potency [4] | Potency [1] | Potency [5] | Potency [6] | Potency [2]

Cc1cc(N2CCOCC2)cc2[nH]c(-c3c(NCC(O)c4cccc(Cl)c4)cc[nH]c3=O)nc12 (stereo not drawn)
active: Potency [4] 2.06 µM | Potency [1] 5.8 µM | Potency [5] 1.64 µM | Potency [6] 1.46 µM

CCN(CC)CCNc1ccc2ncn3c4ccc(O)cc4c(=O)c1c23
inactive: Potency [2]
active: Potency [4] 1.3 µM | Potency [1] 1.3 µM | Potency [5] 0.0651 µM | Potency [6] 0.058 µM

CN(C)CC1CCn2cc(c3ccccc32)C2=C(C(=O)NC2=O)c2cn(c3ccccc23)CCO1 (stereo not drawn)
inactive: Potency [4] | Potency [1]
active: Potency [5] 13 µM | Potency [6] 16.4 µM

Cc1ccc(NS(=O)(=O)c2cc3c(cc2NC(C)CO)NC(=O)CC3)cc1C (stereo not drawn)
inactive: Potency [4] | Potency [1] | outcome [9] | Potency [2]

COc1cc(OC)c(/C=C2\C(=O)Nc3ccccc32)c(OC)c1
inactive: Potency [2]
active: Potency [4] 0.92 µM | Potency [1] 0.92 µM | Potency [5] 1.03 µM | Potency [6] 0.92 µM

[2H]C([2H])([2H])C(OC(=O)[C@H](C)N[P@](=O)(OC[C@H]1O[C@@H](n2ccc(=O)[nH]c2=O)[C@](C)(F)[C@@H]1O)Oc1ccccc1)C([2H])([2H])[2H]
inactive: Potency [4] | Potency [1] | Potency [5] | Potency [6]

CC(C)C(=O)OC[C@@]1(N=[N+]=[N-])O[C@@H](n2ccc(N)nc2=O)[C@H](OC(=O)C(C)C)[C@@H]1OC(=O)C(C)C
inactive: Potency [4] | Potency [1] | Potency [5] | Potency [6]

Oc1cccc(Nc2ccnc3cc(-c4cccc(CN5CCOCC5)c4)sc23)c1
inactive: Potency [2]
active: Potency [4] 7.31 µM | Potency [1] 8.2 µM | Potency [5] 1.64 µM | Potency [6] 1.46 µM

O=C1CCCC2=C1C(c1ncccc1Br)N=C(Nc1nc3ccccc3o1)N2 (stereo not drawn)
inactive: Potency [4] | Potency [1] | outcome [9] | Potency [2]

CN(C)CCNC(=O)c1cccn2c(=O)c3cc4ccccc4cc3nc12
active: Potency [4] 1.19 µM | Potency [1] 1.19 µM | Potency [5] 0.668 µM | Potency [6] 0.668 µM
inactive: activity, negative = inhibition [2] 2.53% [at 9.52 µM]

O=C1CCCC2=C1C(c1ccccc1Br)N=C(Nc1nc3ccccc3o1)N2 (stereo not drawn)
inactive: Potency [4] | Potency [1] | outcome [9] | Potency [5] | Potency [6] | Potency [2]

O=C1OC(/C=C/c2ccccc2)=NC/1=C\c1cccnc1
inactive: Potency [4] | Potency [1] | Potency [5] | Potency [6] | Potency [2]
